hcDAF12 agonist = activators of H. contortus DAF-12 nuclear receptor | 370,000 compounds, 1.4% hits | AID 652067 | HEK293 hcDAF-12 lit1-tk-luc reporter, luminescence; 0% DMSO, 100% Δ7-dafachronic acid | activation, % at 6.8 µM;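 active means activation above the mean of all tested compounds plus 3 SD, cut at about 5.5% in these data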
ssDAF-12 act = activates DAF-12 receptor from parasite S. stercoralis | activation, % at 6.8 µM | AID 652126 | 370,000 compounds, 1% hits | HEK293 ssDAF-12/GRIP1 lit1-tk-luc reporter, luminescence; % of 3 µM dafachronic acid response;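 active means activation above the mean over all tested compounds plus 3 SD, cut at about 0.9% in these data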
SMARCA2 act = SMARCA2 function activation, primary screen; MG213 cells, MMTV-luciferase reporter, dexamethasone, overnight; activation, % at 9.1 µM; 370,000 compounds, 1% hits; AID 652017; in the data active means activation above about 7.8%
DAX1 inh-1 = blocks DAX1 repression of SF-1 activated StAR promoter | inhibition, % at 6.8 µM | AID 652010 | HEK293T StAR-luciferase reporter, SF-1/DAX-1 repression relief | 370,000 compounds, 1.1% hits;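 active means inhibition above the mean over all tested compounds plus 3 SD, cut at about 3.6% in these data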;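 further: higher inhibition means more luminescence from relief of DAX-1 repression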
hgDAF12 agonist = agonists of H. glycines DAF-12 nuclear receptor; HEK293 GAL4-hgDAF12 UAS-luciferase reporter, agonist luminescence; normalized to butyrate control; activation, % at 6.8 µM; 370,000 compounds, 1.8% hits;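 active means activation above a cutoff set at the mean of all screened compounds plus 3 SD, cut at about 10% in these data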
DAX1 inh-2 = NR0B1 (DAX1) inhibition; HEK293 Gal4-DAX1 luciferase reporter, luminescence; inhibition, % at 6.75 µM; 340,000 compounds, 0.99% hits; AID 504766;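 active means inhibition above the mean over all tested compounds plus 3 SD, cut at about 4.2% in these data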;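 further: inhibition shows as a rise in luminescence from relieved DAX1 repression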
Target sequence (P51843 207-470 limits assumed): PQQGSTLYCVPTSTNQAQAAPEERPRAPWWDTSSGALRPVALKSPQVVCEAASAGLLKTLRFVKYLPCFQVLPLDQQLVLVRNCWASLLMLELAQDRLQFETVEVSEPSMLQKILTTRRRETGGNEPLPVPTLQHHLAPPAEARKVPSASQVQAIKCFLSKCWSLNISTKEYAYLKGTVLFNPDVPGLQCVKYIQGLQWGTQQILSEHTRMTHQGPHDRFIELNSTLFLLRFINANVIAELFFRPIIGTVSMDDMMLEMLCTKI
DAX1 inh confirm = confirmation of human DAX1 (NR0B1) inhibitors; shares compounds with DAX1 inh-1; HEK293T StAR-promoter luciferase reporter, SF-1/DAX-1 repression; inhibition, % at 6.8 µM; 2,400 compounds, 87% hits; AID 652134;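 active means inhibition above the average of every tested compound plus 3 SD, cut at about 3.8% in these data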;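 further: active compounds raise luminescence by relieving repression of the StAR reporter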
SF1 AF2mut Luc = nonselective inhibitor or artifact in SF-1 mutant DAX1 counter-screen. shares compounds with DAX1 inh-1. HEK293 StAR-luciferase, SF-1 AF2 mutant, luminescence. inhibition, % at 6.8 µM. 2,400 compounds, 78% hits;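 active means inhibition above the mean of all tested compounds plus 3 SD, cut at about 3% in these data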
SMARCA2 act conf = confirmation of SMARCA2 (BRM) function activators; shares compounds with SMARCA2 act; MG213 cells, MMTV-luciferase with dexamethasone, luminescence, overnight; MG213 cells expressing E1A, Rb sequestered; DMSO wells 0%, reference activator 100%; activation, % at 9.1 µM; 3,500 compounds, 30% hits; AID 652260;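 active means activation above its plate's cutoff, the mean activation of tested wells plus 3 SD, cut at about 7.9% in these data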
GAL4-VP16 Luc = activates GAL4-VP16 luciferase, flagging SMARCA2 activator hits; shares compounds with SMARCA2 act; HEK293 GAL4-VP16 pG5luc reporter, luciferase luminescence; scaled: DMSO wells 0%, SAHA wells 100%; activation, % at 9.1 µM; 3,500 compounds, 41% hits;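 active means activation above the solvent-only control well mean plus 3 SD, averaged across control plates, cut at about 5.2% in these data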
LXR ag = counter-screen for hcDAF-12 agonists: agonists of human LXR-beta | HEK293 Gal4-LXR tk-luc reporter, luminescence, 24 h; normalized: DMSO 0%, positive control 100% | activation, % at 6.8 µM | shares compounds with hcDAF12 agonist | 3,400 tested, under 10 active;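 active means mean percent activation of the reporter above a cutoff set as the average over tested compounds plus their standard deviation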
hcDAF12 conf = hcDAF-12 agonism, confirmation assay; 3,400 compounds, 61% hits; HEK293 hcDAF-12 lit1-tk-luc reporter, luminescence; % of Δ7-dafachronic acid response; shares compounds with hcDAF12 agonist; AID 743032; activation, % at 6.8 µM;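 active means mean activation across triplicate tests above the threshold derived from the earlier primary screen, cut at about 5.5% in these data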
Large screens that a line does not name were inactive (follow-up assays come after a bar, where shown). Rows were chosen to be rich in hits. Some 4.8% of all compounds tested hit in one or more screens of this group.

Clc1ccccc1NN=Cc1ccccn1	hcDAF12 agonist 13, ssDAF-12 act 1.0, DAX1 inh-1 8.0, hgDAF12 agonist 19 | DAX1 inh confirm 7.6 | SF1 AF2mut Luc 4.7 | LXR ag inactive | hcDAF12 conf 9.6
O=c1[nH]c(COc2ccc(Cl)cc2Br)nc2ccccc12	hcDAF12 agonist 8.7, DAX1 inh-1 7.1, hgDAF12 agonist 12 | DAX1 inh confirm 8.8 | SF1 AF2mut Luc 8.9 | LXR ag inactive | hcDAF12 conf inactive
COc1ccc(N)cc1CN1CCN(c2ncc(Cc3ccccc3)cn2)CC1	none (no result: DAX1 inh-2)
CCOC(=O)C1CCCN(C(=O)/C=C/c2ccccc2)CC1 (configuration not stated)	none (no result: DAX1 inh-2)
O=C1Cc2c([nH]c3ccc(Br)cc23)-c2ccccc2N1	hcDAF12 agonist 11, SMARCA2 act 9.2, DAX1 inh-1 7.5, hgDAF12 agonist 11 | DAX1 inh confirm 6.4 | SF1 AF2mut Luc inactive | SMARCA2 act conf 19 | GAL4-VP16 Luc inactive | LXR ag inactive | hcDAF12 conf 8.5
Cc1ccsc1C(=O)N/N=C/c1ccc2c(c1)OCO2	hcDAF12 agonist 9.1, DAX1 inh-1 7.7, hgDAF12 agonist 15 | DAX1 inh confirm 15 | SF1 AF2mut Luc 9.4 | LXR ag inactive | hcDAF12 conf 6.6
O=C1[C@@H](C2CCCCC2)[C@@H]2c3ccccc3C=NN2[C@@H]2c3ccccc3C=NN12	none (no result: DAX1 inh-2)
Cc1ccccc1/C=N/NC(=O)c1sccc1C	hcDAF12 agonist 12, ssDAF-12 act 2.0, DAX1 inh-1 6.2, hgDAF12 agonist 27 | DAX1 inh confirm 15 | SF1 AF2mut Luc 10 | LXR ag inactive | hcDAF12 conf inactive
Cc1ccc(-c2nnc(SCC#CCOC(=O)c3cccs3)o2)cc1	none
CN1CCCCC(NC(=O)c2ccc(Cl)cc2Cl)C1=O (configuration not stated)	none (no result: DAX1 inh-2)
Cc1ccccc1N=CC1=C(O)c2ccccc2C1=O	hcDAF12 agonist 15, ssDAF-12 act 2.1, DAX1 inh-1 5.5, hgDAF12 agonist 11 | DAX1 inh confirm 5.8 | SF1 AF2mut Luc inactive | LXR ag inactive | hcDAF12 conf 8.3
COC(=O)C1=C(C)N(C)C(=NCC2CC2)NC1c1cccc(F)c1 (configuration not stated)	none (no result: DAX1 inh-2)
Cc1c(C(=O)N2CCCC2)c(S(=O)(=O)Nc2cccc(Br)c2)c(C)n1C	none
COc1ccc(-c2cc3c(nn2)-c2ccccc2C3=O)cc1	hcDAF12 agonist 9.4, ssDAF-12 act 2.4, SMARCA2 act 11, DAX1 inh-1 4.5, hgDAF12 agonist 12 | DAX1 inh confirm inactive | SF1 AF2mut Luc inactive | SMARCA2 act conf 8.7 | GAL4-VP16 Luc 5.2 | LXR ag inactive | hcDAF12 conf inactive
Nn1c(SCC(=O)NC2CCCCC2)nnc1-c1cc(-c2ccc(F)cc2)n[nH]1	none (no result: DAX1 inh-2)
O=C(Nc1ccncc1)Nc1cccc(Cl)c1Cl	none
N#Cc1cccc(-c2ccccc2C(=O)NC2CCCCN(Cc3ccc(Cl)cc3)C2=O)c1 (configuration not stated)	none (no result: DAX1 inh-2)
O=C(Cc1c(F)cccc1Cl)Nc1nc2ccccc2s1	none
Cc1cc(NS(=O)(=O)c2ccc(NC(=O)CSc3nnc(-c4ccccn4)n3-c3ccccc3)cc2)nc(C)n1	none (no result: DAX1 inh-2)
